The full list was thinned out, with hits kept by preference.
D1 mod: D1 CRE-luciferase signal change, two-sided – cell-based, HEK293 D1, dopamine EC30, D1 allosteric modulator project, primary screen. D(1A) dopamine receptor (Homo sapiens), P21728. dopamine EC30 potentiation; actives deviate in either direction. B-score at 10 µM. actives 5.9% (n = 58,000);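 active = luminescence count or its row- and column-corrected plate score outside the 99.7% band of the plate's sample wells, on either side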
Mac1 fbg inh: inhibitors of CD11b/CD18 adhesion to fibrinogen, primary screen, K562 cells, luminescence; Integrin beta-2 (Homo sapiens) + Integrin alpha-M (Homo sapiens), P05107+P11215; ATPlite luminescence; Mn2+ added to activate the integrin; inhibition, % at 10 µM; actives 0.54% (n = 93,000); AID 1497, 2009;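 active = primary inhibition of 50% or more at 10 µM, then 40% or more on retest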
DAT uptake mod: changed hDAT dopamine uptake under cocaine IC80, either direction, primary screen, cocaine antagonist project, cell-based, LLC-PK1 hDAT, [14C]-dopamine uptake, MLSMR; actives 1.3% (n = 110,000); LLC-PK1 hDAT cells, [14C]-dopamine uptake with cocaine IC80; actives deviate in either direction; B-score at 10 µM;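 active = Z score or B-score, a plate-position-corrected score, falls beyond the plate's 99.7% confidence bounds, in either direction; inactive = both scores lie inside the 99.7% bounds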
Target sequence (Q01959 whole entry, looked up): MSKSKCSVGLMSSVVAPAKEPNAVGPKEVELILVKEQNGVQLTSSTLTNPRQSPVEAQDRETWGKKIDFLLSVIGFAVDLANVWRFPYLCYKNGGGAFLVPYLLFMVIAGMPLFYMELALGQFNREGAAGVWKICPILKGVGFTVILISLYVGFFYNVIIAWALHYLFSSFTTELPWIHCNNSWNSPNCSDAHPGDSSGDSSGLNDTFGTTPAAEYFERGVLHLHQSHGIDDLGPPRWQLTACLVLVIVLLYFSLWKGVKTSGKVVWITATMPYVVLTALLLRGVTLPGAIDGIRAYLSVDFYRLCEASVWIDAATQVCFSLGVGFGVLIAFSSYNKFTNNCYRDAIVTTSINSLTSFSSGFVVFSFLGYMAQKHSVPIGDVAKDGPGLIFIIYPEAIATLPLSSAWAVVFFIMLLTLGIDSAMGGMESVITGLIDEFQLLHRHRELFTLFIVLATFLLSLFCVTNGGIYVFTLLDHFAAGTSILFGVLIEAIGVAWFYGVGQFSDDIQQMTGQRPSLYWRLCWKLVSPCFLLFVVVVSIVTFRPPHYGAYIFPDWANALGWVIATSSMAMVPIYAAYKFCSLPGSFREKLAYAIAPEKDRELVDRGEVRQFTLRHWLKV
FAK blocker: FAK kinase inhibitors, primary screen, biochemical. biochemical FAK kinase activity assay. inhibition, %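 (tested at 7 µM)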. actives 0.84% (n = 97,000). AID 727, 2007; in the data active = inhibition above about 19%
Mac1 fbg enh: enhancers of CD11b/CD18 adhesion to fibrinogen, primary screen, K562 cells, luminescence. Integrin beta-2 (Homo sapiens) + Integrin alpha-M (Homo sapiens), P05107+P11215. ATPlite luminescence. activation, % at 10 µM. actives 0.07% (n = 93,000). AID 1499, 2009;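 active = 10 µM primary screen giving 50% or more activity, confirmed by 40% or more on retest at that dose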
PTK2B oligo ant: antagonists of Pyk2 self-association, primary screen, Q293 cells, FERM NanoBiT luminescence, HTS; Protein-tyrosine kinase 2-beta (Homo sapiens), Q14289; actives 0.83% (n = 99,000); z-score (the deposit names both 25 µM and 10 µM); AID 1347419, 2020; stronger effect = lower value;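 active = Z-score of -3 or lower, scaled per plate to the spread of control and sample wells; inactive = z-score above -3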;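 also: negative z-score means lost luminescence so less FERM oligomerization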
D1 mod confirm: D1 receptor positive allosteric modulators, retest, confirmation, cell-based, HEK293 D1, CRE-luciferase, duplicate; shares compounds with D1 mod; dopamine EC30 potentiation; stronger effect = higher value; luminescence at 10 µM; actives 88% (n = 2,200);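 active = luminescence in either of two replicates above the same-plate mean plus 3 SD of the low-dose dopamine control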
D1 no dopamine: D1 receptor agonism without dopamine, confirmation, mechanism study for D1 allosteric modulator project, cell-based, HEK293 D1, CRE-luciferase, secondary assay 1 | shares compounds with D1 mod | luminescence, no dopamine; stronger effect = higher value | luminescence at 10 µM | actives 0.8% (n = 1,900) | AID 646, 2007; in the data active = luminescence above about 3900
Isoprot counter: counter-screen for D1 modulators: isoproterenol response in HEK293 cells. shares compounds with D1 mod. HEK293 D1 CRE-luciferase, isoproterenol EC30 counter-screen. calls only at 10 µM. actives 63% (n = 2,200). AID 647;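 active = luminescence in either replicate above plate mean of wells with a partly effective reference agonist dose plus 3 SD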;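 also: isoproterenol raises cAMP through native beta-adrenoceptor Gs so signal bypasses D1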
A number is an active result; - = inactive; . = no result given; + = active, no number.

SMILES	D1 mod	Mac1 fbg inh	DAT uptake mod	FAK blocker	Mac1 fbg enh	PTK2B oligo ant	D1 mod confirm	D1 no dopamine	Isoprot counter
Cn1c(SCC(=O)N2CCCCC2)nc2cccnc21	-	-	-	-	-	-	.	.	.
CCCCC(=O)Nc1ncc2c(n1)CC(C)(C)CC2=O	3	-	-	-	-	-	-	.	-
COc1ccc2c(c1)C(=O)N(c1ccccc1OC)C(=O)C2(C)C	6.9	-	-	-	-	-	11528	-	-
Brc1ccc(-c2nn3c(-c4ccco4)nnc3s2)o1	4.09	-	-	-	-	-	10612	-	+
C=CCOc1nc(N2CCCC2)nc(N2CCCC2)n1	24	-	-	-	-	-	26540	-	+
Cc1cc(C)n(-c2nc3ccccc3c3nc(C)nn23)n1	9.57	-	-	.	-	.	13408	.	+
Cc1nc2c(cc(Oc3ccc(S(=O)(=O)N4CCOCC4)cn3)c3ccsc32)s1	8.5	-	-	-	-	-	12244	-	+
CCOc1ccc(C(C)=O)cc1COC(=O)C1=COCCO1	4.7	-	-	-	-	-	12532	-	+
CCOC(=O)c1c(C)oc2c1c(C=NCc1ccccn1)c(O)c1ccccc12	4.2	-	-	.	-	.	12568	-	-
Cc1c(C(=O)NCc2ccccc2)oc2ccc(S(=O)(=O)N3CCCC3)cc12	10.6	-	-	-	-	.	21124	-	+
Cc1oc(-c2ccccc2)cc1C(=O)Nc1cccc(C(=O)O)c1	-	.	-	-	-	-	.	.	.
O=C(COC(=O)COc1ccccc1)NC1CCCc2ccccc21 (configuration not stated)	.	-	.	.	-	.	.	.	.
CC1=CC(C)(C)N=C(NC#N)N1	3.76	-	-	.	-	-	9044	-	-
Nc1nc(CN2CCN(c3ccccc3)CC2)nc(N2CCCc3ccccc32)n1	4	-	-	-	-	-	8864	-	-
c1ccc2c(c1)nc(Nc1ccc3c(c1)OCO3)c1nnnn12	8.56	-	-	.	-	-	10812	-	+
Cc1sc(NC(=O)CSc2nnc(COc3ccccc3)n2C)c(C#N)c1C	6.75	.	-	-	.	-	-	-	-
O=C1[C@@H]2[C@H](C(=O)N1Cc1ccco1)[C@H]1C=C[C@@H]2C1	.	-	-	-	-	-	.	.	.
CCOC(=O)Cn1nc(-c2ccccc2)ccc1=O	-	-	-	-	-	-	.	.	.
O=C(c1ccccc1)N(Cc1ccc2c(c1)OCO2)Cc1nc2ccccc2c(=O)[nH]1	-	-	-	-	-	-	.	.	.
COc1ccc(C2C3=C(CC(C)(C)CC3=O)Oc3ncn4nc(-c5cccnc5)nc4c32)cc1 (configuration not stated)	-	.	.	.	.	.	.	.	.
CC(=O)N1CCc2cc(S(=O)(=O)NC(CC(C)C)C(=O)Nc3ccc4c(c3)OCCO4)ccc21 (configuration not stated)	-	-	-	.	-	-	.	.	.
COC(=O)N/N=C/c1cc(Cl)cc(Cl)c1OCc1ccc(F)cc1	.	.	.	.	.	-	.	.	.
COC(=O)C1=C(C)NC2=C(C(=O)CCC2)C1c1cn(Cc2ccc(Br)cc2)nc1-c1ccccc1 (configuration not stated)	.	-	-	-	-	-	.	.	.
COc1ccc(C(=O)CSc2nc(SC)ns2)cc1OC	8.4	-	-	-	-	-	17700	-	+
O=C(O)c1ccccc1C(=O)N1CCN(c2cccc(Cl)c2)CC1	.	.	-	-	.	-	.	.	.
SMILES	D1 mod	Mac1 fbg inh	DAT uptake mod	FAK blocker	Mac1 fbg enh	PTK2B oligo ant	D1 mod confirm	D1 no dopamine	Isoprot counter
Cc1cccc(NC(=O)c2cc3ccccc3o2)c1	-	.	-	-	.	-	.	.	.
C=C(C)Cn1c(SCC#N)nc2ccccc2c1=O	16	-	-2.9	-	-	-	15044	-	+
CN(C(=O)CSC1=Nc2ccccc2C2=NC(c3ccccc3)C(=O)N12)C1CCCCC1 (configuration not stated)	.	-	-	-	-	-	.	.	.
COc1ccc(CCn2c(C)cc3c(c2=O)C(c2ccc4c(c2)OCO4)C(C#N)=C(N)O3)cc1OC (configuration not stated)	11	-	2.6	.	-	-	14224	-	+
CCCC(c1nnnn1CCc1ccccc1)N1CCC(C(N)=O)CC1 (configuration not stated)	.	.	-	-	.	-	.	.	.
COC(=O)CCc1c(C)c(C#N)c2nc3ccccc3n2c1N1CCCC1	5.54	.	-	-	.	-	10456	.	+
Cc1cc2cc3c(cc2nc1SCC(=O)N1c2ccccc2CC1C)OCO3 (configuration not stated)	.	.	-	-	.	-	.	.	.
COc1ccc(OC)c(NC(=O)C(CC(=O)O)NCc2ccco2)c1 (configuration not stated)	-	.	-	-	.	-	.	.	.
CCSC1=NC(C)(C)C=C(C)N1	.	-	-	-	-	-	.	.	.
O=S(=O)(Nc1nc2ccccc2nc1NCC1CCCO1)c1cccs1 (configuration not stated)	8.63	-	-	-	-	-	15576	-	+
Nc1ccc(N2CCN(C(=O)c3cccs3)CC2)cc1	.	-	-	-	-	-	.	.	.
CCOc1cc(-c2cc(-c3ccc(N)cc3)nc(N)c2C#N)ccc1O	8.6	-	-	-	-	-3.8	19856	-	+
O=C(Cn1cc(SCc2cccc(Cl)c2)c2ccccc21)N1CCOCC1	.	-	.	.	-	.	.	.	.
CCOc1ccc(/C=N/n2c(SC)nnc(C(C)(C)C)c2=O)cc1	.	-	-	-	-	-	.	.	.
N#Cc1cnn(Cc2ccccc2)c1/N=C/N1CCOCC1	5.48	-	-	-	-	-	8140	-	-
CCCNC(=O)NC(=O)CSc1ccc2c(c1)OCCO2	.	-	-	-	-	-	.	.	.
CC1CCN(C(=O)CSc2nnc(-c3cc4ccccc4cc3O)n2Cc2ccco2)CC1	-	-	-	-	-	-	.	.	.
Sc1oc(-c2ccccc2)cc1C=Nc1ccccc1	.	-	-	-	-	-	.	.	.
CC1Cc2ccccc2N1C(=O)CSc1nc2cc3c(cc2cc1C#N)OCO3 (configuration not stated)	5.1	-	-	-	-	-	13756	-	+
N#Cc1cccc(-c2nnc(SCc3ccccc3C#N)o2)c1	2.7	-	-	-	-	-	-	-	+
CCSc1nc2cc(C(=O)OC)ccc2c(=O)n1CC	10	.	-	-	.	-	13500	-	+
